Consider 38 targets from the supplement of paper PMC12819154, “High-throughput peptide-centric local stability assay extends protein–ligand identification to membrane proteins, tissues and bacteria” (Nature Structural & Molecular Biology, 2025).

Chain of UniProt Q9BTE7 (Q9BTE7 whole entry): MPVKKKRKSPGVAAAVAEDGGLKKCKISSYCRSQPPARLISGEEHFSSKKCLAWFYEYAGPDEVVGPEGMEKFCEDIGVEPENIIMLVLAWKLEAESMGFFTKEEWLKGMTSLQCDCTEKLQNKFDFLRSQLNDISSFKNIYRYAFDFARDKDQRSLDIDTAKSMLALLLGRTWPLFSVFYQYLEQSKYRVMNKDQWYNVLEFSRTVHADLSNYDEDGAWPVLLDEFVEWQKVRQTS
Chain of UniProt Q00532 (Q00532 whole entry): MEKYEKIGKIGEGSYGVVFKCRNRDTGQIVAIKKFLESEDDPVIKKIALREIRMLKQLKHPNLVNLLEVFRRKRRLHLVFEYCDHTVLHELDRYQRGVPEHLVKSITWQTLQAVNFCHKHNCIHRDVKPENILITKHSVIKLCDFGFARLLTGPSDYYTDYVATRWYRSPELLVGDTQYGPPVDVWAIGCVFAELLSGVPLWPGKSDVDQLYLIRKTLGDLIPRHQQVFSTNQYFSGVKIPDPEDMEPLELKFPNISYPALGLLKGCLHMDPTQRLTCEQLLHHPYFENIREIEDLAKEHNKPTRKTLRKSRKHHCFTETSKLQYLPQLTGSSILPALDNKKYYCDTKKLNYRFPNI
Chain of UniProt P50750 (P50750 whole entry): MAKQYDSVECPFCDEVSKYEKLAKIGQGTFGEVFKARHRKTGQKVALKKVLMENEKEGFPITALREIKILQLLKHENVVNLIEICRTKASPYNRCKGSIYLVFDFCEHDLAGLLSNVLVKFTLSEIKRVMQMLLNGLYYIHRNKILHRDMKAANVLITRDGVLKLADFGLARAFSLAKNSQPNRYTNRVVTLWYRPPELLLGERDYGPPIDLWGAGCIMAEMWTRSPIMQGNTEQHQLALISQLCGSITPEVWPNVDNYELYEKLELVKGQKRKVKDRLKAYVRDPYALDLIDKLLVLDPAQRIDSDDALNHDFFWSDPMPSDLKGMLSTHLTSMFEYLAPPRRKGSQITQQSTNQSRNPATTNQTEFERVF
Chain of UniProt Q6PHR2 (Q6PHR2 whole entry): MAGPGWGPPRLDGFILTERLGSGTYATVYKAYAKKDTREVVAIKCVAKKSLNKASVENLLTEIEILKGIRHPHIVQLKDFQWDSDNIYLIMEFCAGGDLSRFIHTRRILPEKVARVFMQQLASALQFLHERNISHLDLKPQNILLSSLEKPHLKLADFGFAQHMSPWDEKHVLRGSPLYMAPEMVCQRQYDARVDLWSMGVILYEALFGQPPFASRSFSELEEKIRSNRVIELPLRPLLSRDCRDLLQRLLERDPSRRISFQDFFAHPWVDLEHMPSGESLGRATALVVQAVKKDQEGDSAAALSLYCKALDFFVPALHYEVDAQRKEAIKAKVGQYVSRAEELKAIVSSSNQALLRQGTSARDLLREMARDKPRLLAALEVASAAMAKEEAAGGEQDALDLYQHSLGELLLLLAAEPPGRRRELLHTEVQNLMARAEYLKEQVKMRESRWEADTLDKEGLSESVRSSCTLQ
Chain of UniProt Q9UHD2 (Q9UHD2 whole entry): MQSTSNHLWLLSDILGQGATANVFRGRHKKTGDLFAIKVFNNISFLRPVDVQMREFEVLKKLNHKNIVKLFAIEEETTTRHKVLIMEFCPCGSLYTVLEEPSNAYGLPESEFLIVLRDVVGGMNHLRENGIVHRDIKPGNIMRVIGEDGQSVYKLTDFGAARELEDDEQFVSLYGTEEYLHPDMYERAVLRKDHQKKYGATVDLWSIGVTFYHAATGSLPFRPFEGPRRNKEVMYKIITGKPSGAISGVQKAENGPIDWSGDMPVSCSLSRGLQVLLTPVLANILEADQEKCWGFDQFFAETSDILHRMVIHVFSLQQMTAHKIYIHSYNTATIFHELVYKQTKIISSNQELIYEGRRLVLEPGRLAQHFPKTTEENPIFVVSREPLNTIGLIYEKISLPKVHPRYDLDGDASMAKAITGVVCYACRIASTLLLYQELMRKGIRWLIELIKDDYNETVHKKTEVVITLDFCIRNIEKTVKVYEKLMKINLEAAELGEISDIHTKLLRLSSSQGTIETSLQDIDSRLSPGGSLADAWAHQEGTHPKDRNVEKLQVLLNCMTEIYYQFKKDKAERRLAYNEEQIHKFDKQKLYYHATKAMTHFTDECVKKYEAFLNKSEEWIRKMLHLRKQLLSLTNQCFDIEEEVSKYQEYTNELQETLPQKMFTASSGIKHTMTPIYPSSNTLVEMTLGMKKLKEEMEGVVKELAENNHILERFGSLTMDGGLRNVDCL
Chain of UniProt Q5SW79 (Q5SW79 whole entry): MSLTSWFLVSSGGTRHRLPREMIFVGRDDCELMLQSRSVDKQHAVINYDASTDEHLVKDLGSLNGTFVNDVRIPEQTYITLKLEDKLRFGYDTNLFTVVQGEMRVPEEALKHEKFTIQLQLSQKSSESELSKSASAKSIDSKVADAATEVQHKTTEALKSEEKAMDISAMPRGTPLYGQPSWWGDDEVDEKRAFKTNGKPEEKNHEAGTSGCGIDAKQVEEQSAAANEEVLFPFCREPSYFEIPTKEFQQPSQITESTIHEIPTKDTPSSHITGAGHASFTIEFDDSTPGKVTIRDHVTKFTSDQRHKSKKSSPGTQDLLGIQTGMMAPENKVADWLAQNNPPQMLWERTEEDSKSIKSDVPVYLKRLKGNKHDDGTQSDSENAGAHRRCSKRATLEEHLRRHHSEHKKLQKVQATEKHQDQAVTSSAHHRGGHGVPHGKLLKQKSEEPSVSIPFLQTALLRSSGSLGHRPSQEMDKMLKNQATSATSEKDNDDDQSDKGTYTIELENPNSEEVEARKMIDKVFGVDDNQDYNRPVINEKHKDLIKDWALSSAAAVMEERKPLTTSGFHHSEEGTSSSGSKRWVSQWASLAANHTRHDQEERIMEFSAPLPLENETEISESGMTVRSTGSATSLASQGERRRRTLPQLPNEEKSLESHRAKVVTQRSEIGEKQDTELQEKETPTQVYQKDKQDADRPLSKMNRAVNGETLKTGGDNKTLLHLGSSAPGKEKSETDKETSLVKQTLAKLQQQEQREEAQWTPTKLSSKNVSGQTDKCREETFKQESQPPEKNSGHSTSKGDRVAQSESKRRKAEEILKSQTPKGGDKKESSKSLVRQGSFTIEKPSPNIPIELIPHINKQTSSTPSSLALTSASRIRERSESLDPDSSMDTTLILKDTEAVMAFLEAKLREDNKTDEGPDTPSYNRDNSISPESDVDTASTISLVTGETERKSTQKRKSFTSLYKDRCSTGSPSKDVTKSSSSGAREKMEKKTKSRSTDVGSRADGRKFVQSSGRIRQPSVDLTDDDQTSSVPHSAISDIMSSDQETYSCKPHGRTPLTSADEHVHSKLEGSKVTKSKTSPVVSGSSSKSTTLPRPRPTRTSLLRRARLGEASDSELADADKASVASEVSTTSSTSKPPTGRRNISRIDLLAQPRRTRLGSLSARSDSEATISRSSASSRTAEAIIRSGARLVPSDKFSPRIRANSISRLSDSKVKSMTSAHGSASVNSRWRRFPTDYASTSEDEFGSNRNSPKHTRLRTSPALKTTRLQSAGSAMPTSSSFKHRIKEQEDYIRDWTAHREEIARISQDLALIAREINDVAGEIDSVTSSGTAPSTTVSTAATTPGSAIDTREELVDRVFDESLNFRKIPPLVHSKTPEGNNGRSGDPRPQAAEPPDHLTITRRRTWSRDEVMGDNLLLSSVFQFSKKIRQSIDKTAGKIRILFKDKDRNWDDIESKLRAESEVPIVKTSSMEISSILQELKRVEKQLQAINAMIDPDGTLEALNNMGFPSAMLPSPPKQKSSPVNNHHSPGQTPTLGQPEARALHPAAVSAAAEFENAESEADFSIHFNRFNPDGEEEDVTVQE
Chain of UniProt Q99986 (Q99986 whole entry): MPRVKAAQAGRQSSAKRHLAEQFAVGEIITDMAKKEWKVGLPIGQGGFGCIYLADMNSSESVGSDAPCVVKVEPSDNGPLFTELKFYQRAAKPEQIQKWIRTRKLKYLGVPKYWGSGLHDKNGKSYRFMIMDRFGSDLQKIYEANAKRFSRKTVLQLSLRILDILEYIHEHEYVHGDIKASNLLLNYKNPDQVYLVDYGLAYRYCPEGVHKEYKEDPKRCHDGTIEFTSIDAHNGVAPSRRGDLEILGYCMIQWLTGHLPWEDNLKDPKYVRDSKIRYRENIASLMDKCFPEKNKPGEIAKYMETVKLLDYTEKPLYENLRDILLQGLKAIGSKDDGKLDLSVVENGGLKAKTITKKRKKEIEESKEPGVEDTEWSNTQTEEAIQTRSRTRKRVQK
Chain of UniProt P55884 (P55884 whole entry): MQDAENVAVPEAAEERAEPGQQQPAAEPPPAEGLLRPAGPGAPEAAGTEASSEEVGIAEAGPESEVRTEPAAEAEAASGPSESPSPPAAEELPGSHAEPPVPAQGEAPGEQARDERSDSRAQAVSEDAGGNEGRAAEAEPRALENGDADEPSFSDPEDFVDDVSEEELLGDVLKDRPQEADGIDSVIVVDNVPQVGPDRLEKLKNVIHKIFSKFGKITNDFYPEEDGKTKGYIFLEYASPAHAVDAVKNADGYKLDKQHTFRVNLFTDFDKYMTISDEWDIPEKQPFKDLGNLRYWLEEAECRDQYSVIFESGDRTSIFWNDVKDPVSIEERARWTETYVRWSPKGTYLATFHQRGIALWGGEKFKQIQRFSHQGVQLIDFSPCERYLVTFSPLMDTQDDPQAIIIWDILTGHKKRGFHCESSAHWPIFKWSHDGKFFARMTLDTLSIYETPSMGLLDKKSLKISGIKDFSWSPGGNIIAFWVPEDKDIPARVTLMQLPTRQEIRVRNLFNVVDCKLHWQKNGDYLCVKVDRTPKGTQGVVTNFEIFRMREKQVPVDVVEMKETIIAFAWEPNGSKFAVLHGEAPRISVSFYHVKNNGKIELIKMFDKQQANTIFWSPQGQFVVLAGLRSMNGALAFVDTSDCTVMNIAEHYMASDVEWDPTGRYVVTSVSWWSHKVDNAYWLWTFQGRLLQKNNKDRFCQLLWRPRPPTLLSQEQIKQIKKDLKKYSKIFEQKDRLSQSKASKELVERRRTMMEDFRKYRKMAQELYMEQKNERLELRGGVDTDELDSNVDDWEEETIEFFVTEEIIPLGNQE

Compound in the assay: CN[C@@H]1C[C@H]2O[C@@](C)([C@@H]1OC)n1c3ccccc3c3c4c(c5c6ccccc6n2c5c31)C(=O)NC4 [staurosporine]
Nature of the assay: log2 fold change of tryptic peptide abundance, ligand vs vehicle (limited proteolysis) (log2 ratio); higher = more trypsin-susceptible (destabilized). The conditions noted are these: ligand concentration: 20 uM; sample: K562 cleared lysate; digestion: 4 min, 22 C (HT-PELSA RT4min, Orbitrap Astral).
With “PAK2 (peptide sequence: MTDEEIMEK, peptide start residue: 227) (UniProt Q13177)”, the log2 fold change is -2.15. Consider “EIF3B (peptide sequence: PRPPTLLSQEQIK, peptide start residue: 706) (UniProt P55884)”, for which the log2 fold change amounted to 0.691.

Consider “TOP2A (peptide sequence: GESDDFHMDFDSAVAPR, peptide start residue: 1493) (UniProt P11388)”, for which the log2 fold change was -0.599.

As for “VRK1 (peptide sequence: DILLQGLK, peptide start residue: 322) (UniProt Q99986)”, the log2 fold change was -0.866. Regarding “UniProt P19525 (peptide sequence: IGDFGLVTSLK, peptide start residue: 430)”, the log2 fold change was -1.42. Turning to “UniProt O75170 (peptide sequence: ILEAWEANDHTQAAGGMR, peptide start residue: 456)”, the log2 fold change is -0.977. Under “ULK1 (peptide sequence: LFLQQIAGAMR, peptide start residue: 117) (UniProt O75385)” stands -1.62; under “TBK1 (peptide sequence: VIGEDGQSVYK, peptide start residue: 144) (UniProt Q9UHD2)”, -1.75; under “TAOK3 (peptide sequence: VLIDLIQR, peptide start residue: 285) (UniProt Q9H2K8)”, -1.49. As for “LIMK2 (peptide sequence: TLDFGLNVK, peptide start residue: 553) (UniProt P53671)”, the log2 fold change was -1.38. Take “CDK9 (peptide sequence: EGFPITALR, peptide start residue: 57) (UniProt P50750)”: the log2 fold change is -1.73.

Take “HERC2 (peptide sequence: TLHSLTQWNGLINK, peptide start residue: 2152) (UniProt O95714)”: the log2 fold change is -0.746. In the case of “USP8 (peptide sequence: SYSSPDITQAIQEEEKR, peptide start residue: 716) (UniProt P40818)”, the log2 fold change worked out at 1.8. Under “OSBPL9 (peptide sequence: VVLPTFILER, peptide start residue: 391) (UniProt Q96SU4)” stands 0.326; under “RPS6KA2 (peptide sequence: ADPSQFELLK, peptide start residue: 63) (UniProt Q15349)”, -1. Regarding “CEP170 (peptide sequence: SDSEATISR, peptide start residue: 1165) (UniProt Q5SW79)”, the log2 fold change came to 0.41. Regarding “CDKN1C (peptide sequence: SLFGPVDHEELSR, peptide start residue: 32) (UniProt P49918)”, the log2 fold change was determined as 1.39. On to “ULK3 (peptide sequence: VIELPLRPLLSR, peptide start residue: 230) (UniProt Q6PHR2)”, for which the log2 fold change was -1.32.

As for “USP28 (peptide sequence: FVDPSAALDLLK, peptide start residue: 232) (UniProt Q96RU2)”, the log2 fold change turned out to be 0.578. As for “CCNB1 (peptide sequence: NVVMVNQGLTK, peptide start residue: 386) (UniProt P14635)”, the log2 fold change was -1.47.

Consider “BRAF (peptide sequence: GYLSPDLSK, peptide start residue: 525) (UniProt P15056)”, for which the log2 fold change is 0.499. With “TNK1 (peptide sequence: VADFGLVRPLGGAR, peptide start residue: 261) (UniProt Q13470)”, the log2 fold change was -3.64.

On to “GSTP1 (peptide sequence: MPPYTVVYFPVRGR, peptide start residue: 1) (UniProt P09211)”, for which the log2 fold change was 0.55. Turning to “RIPK2 (peptide sequence: KTEYPDVAWPLR, peptide start residue: 110) (UniProt O43353)”, the log2 fold change is -0.494. For “PRKAR1A (peptide sequence: ILMGSTLR, peptide start residue: 234) (UniProt P10644)” the value was 0.333; for “UniProt Q00537 (peptide sequence: LGEGTYATVYK, peptide start residue: 171)”, -2.88. For “RFESD (peptide sequence: EYSSVCVGREDDIK, peptide start residue: 14) (UniProt Q8TAC1)”, the log2 fold change came to 0.768. As for “CAMKK1 (peptide sequence: DIKPSNLLLGDDGHVK, peptide start residue: 275) (UniProt Q8N5S9)”, the log2 fold change was -3.71.

For “UniProt Q9P289 (peptide sequence: NNPPTLVGDFTK, peptide start residue: 234)”, the log2 fold change was -1.31. “UniProt O75582 (peptide sequence: VGIENFELLK, peptide start residue: 44)”: the log2 fold change is -0.481. “PIP5K1C (peptide sequence: DCLVLESFK, peptide start residue: 305) (UniProt O60331)”: the log2 fold change is -0.54. For “UniProt O14920 (peptide sequence: AAMMNLLR, peptide start residue: 453)” the value was 0.5; for “DCUN1D5 (peptide sequence: SMLALLLGR, peptide start residue: 164) (UniProt Q9BTE7)”, 1.45. As for “AK2 (peptide sequence: NLETPLCK, peptide start residue: 86) (UniProt P54819)”, the log2 fold change is 0.399.

Take “PKN3 (peptide sequence: TTNWQALLAR, peptide start residue: 820) (UniProt Q6P5Z2)”: the log2 fold change was -2.37. For the target “UniProt Q96CW1 (peptide sequence: TFITQQGIK, peptide start residue: 131)”, the log2 fold change came to 0.558. As to “UniProt P60842 (peptide sequence: ATQALVLAPTR, peptide start residue: 100)”, the log2 fold change amounted to 0.334. As to “CDKL1 (peptide sequence: LCDFGFAR, peptide start residue: 693) (UniProt Q00532)”, the log2 fold change was -0.936.
